“And” between values parts separate entries of the source, which are not always exact repeats. Identical values can stand only once. Counter-ions that a name gives are not always drawn.
Columns and labels:
Assay in all cases: cell viability relative to vehicle control; higher = less cytotoxic
Details in all cases: 10 µM
K562 = system: K562
Method in brief: (§1)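 Mutant clones made by CRISPR editing and their isogenic wild-type counterparts, from four leukaemia lines, were exposed to a single 10 µM dose of each library compound for 48 h. The supernatant was then removed and CellTiter-Glo luminescence was read. Viability was reported as percent of the on-plate vehicle control.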

MARIMO = system: MARIMO
Method in brief: as §1

MOLM14 = system: MOLM14
Method in brief: as §1

OCI-AML2 = system: OCI-AML2
Method in brief: as §1

| Structure (SMILES) | cell viability (K562; SRSF2 genotype: SRSF2 P95H/wt) | cell viability (K562; SRSF2 genotype: SRSF2 wt/wt) [%] | cell viability (MARIMO; SRSF2 genotype: SRSF2 P95H/wt) [%] | cell viability (MARIMO; SRSF2 genotype: SRSF2 wt/wt) [%] | cell viability (MOLM14; SRSF2 genotype: SRSF2 P95H/wt) [%] | cell viability (MOLM14; SRSF2 genotype: SRSF2 wt/wt) [%] | cell viability (OCI-AML2; SRSF2 genotype: P95H/wt) [%] | cell viability (OCI-AML2; SRSF2 genotype: wt/wt) [%] |
| --- | --- | --- | --- | --- | --- | --- | --- | --- |
| CC1=CCC2C(C1)C2(C)C (centres undefined) [3-Carene] | 104% and 96% | 106 | 101 | 103 | 100 | 106 | 101 | 112 |
| NS(N)(=O)=O [Sulfamide] | 104% and 96% | 108 | 98.6 | 103 | 102 | 107 | 98.4 | 108 |
| O=C(c1ccc(Oc2ccccc2)cc1Cl)c1c[nH]c2ncnc(N[C@@H]3CC[C@@H](CO)OC3)c12 | 9.11% and 19% | 14.3 | 23.1 | 22.1 | 12.6 | 17 | 13.4 | 16.1 |
| CC(=O)c1ccc(O)c(C(=O)O)c1 [5-Acetylsalicylic acid] | 110% and 106% | 98 | 106 | 112 | 101 | 107 | 102 | 105 |
| O=C(c1ccc(F)c(F)c1Nc1ccc(I)cc1F)N1CC(O)([C@@H]2CCCCN2)C1 [Cobimetinib (GDC-0973, RG7420)] | 22.4% and 35.4% | 35.5 | 27.5 | 28.6 | 29.6 | 21.1 | 18.2 | 26.1 |
| COc1ccc(CNCc2cccc3ccccc23)cc1 | 91.6% and 97% | 95.1 | 88.5 | 97.4 | 97.4 | 101 | 92.4 | 101 |
| Cc1ccc2nc(NCCN)c3ncc(C)n3c2c1 | 37.6% and 36.4% | 34.5 | 7.18 | 3 | 1.38 | 0.62 | 2.44 | 13 |
| CC(C)[C@H]1CC[C@H](C(=O)N[C@H](Cc2ccccc2)C(=O)O)CC1 [Nateglinide (Starlix)] | 103% and 101% | 98.8 | 97.8 | 101 | 97.9 | 99.3 | 105 | 97.5 |
| Cn1cnc(-c2cc3nccc(Oc4ccc(NC(=S)NC(=O)Cc5ccccc5)cc4F)c3s2)c1 | 80.4% and 84.1% | 71.9 | 87.8 | 105 | 23.3 | 15.3 | 49.2 | 58.8 |
| CN1CCN2c3ncccc3Cc3ccccc3C2C1 (centres undefined) [Mirtazapine (Remeron, Avanza)] | 101% and 92.3% | 88.7 | 93.2 | 96.8 | 92.3 | 97.4 | 95.9 | 96.5 |
| CN(C)CCCCC(=O)Nc1ccc(NC(=S)NC(=O)c2ccc(C(C)(C)C)cc2)cc1 [Tenovin-6] | 2.61% and 5.21% | 12.4 | 1.49 | 1.85 | 1.6 | 0.76 | 1.27 | 5.3 |
| Cc1nc(Nc2ncc(C(=O)Nc3cc(NC(=O)c4cccc(C(F)(F)F)c4)ccc3C)s2)cc(N2CCN(CCO)CC2)n1 | 11.4% and 16% | 20.1 | 50 | 63 | 12.2 | 13.8 | 55.5 | 57.3 |
| O=C(O)c1cn(-c2ccc(F)cc2)c2cc(N3CCNCC3)c(F)cc2c1=O [Sarafloxacin HCl] | 99.7% and 102% | 90.9 | 97.8 | 102 | 103 | 99.5 | 102 | 102 |
| COc1c2occc2cc2ccc(=O)oc12 [Methoxsalen (Oxsoralen)] | 108% and 106% | 107 | 106 | 106 | 105 | 111 | 98.1 | 107 |
| CCc1c(Cl)c(O)c(Cl)c(O)c1C(=O)O[C@H]1[C@H](O)[C@H](OC)[C@H](OC/C2=C\C=C\C[C@H](O)/C(C)=C/[C@H](CC)[C@@H](O[C@@H]3OC(C)(C)[C@@H](OC(=O)C(C)C)[C@H](O)[C@@H]3O)/C(C)=C/C(C)=C/C[C@@H]([C@@H](C)O)OC2=O)O[C@@H]1C [Fidaxomicin] | 81.3% and 80.5% | 78.3 | 86.2 | 91.3 | 74.9 | 84.6 | 110 | 100 |
| Cc1cc2c(F)c(Oc3ncnn4cc(OC[C@@H](C)O)c(C)c34)ccc2[nH]1 | 94.6% and 98.7% | 99.5 | 107 | 106 | 97.5 | 104 | 97.5 | 86.6 |
| O=C1NC(=O)/C(=C/c2ccc(-c3ccc(F)cc3O)o2)S1 | 94.7% and 95.1% | 88.4 | 75.9 | 79.2 | 89.3 | 100 | 62.3 | 59 |
| O=C(CCN1CCN(C(=O)OCc2cc(Cl)cc(Cl)c2)CC1)c1ccc2[nH]c(=O)oc2c1 | 88.6% and 96.5% | 94.5 | 87.2 | 106 | 83.1 | 98.8 | 88.2 | 109 |
| C[C@@H]1Cc2c([nH]c3ccccc23)[C@@H](c2c(F)cc(/C=C/C(=O)O)cc2F)N1CC(C)(C)F | 106% and 105% | 108 | 107 | 104 | 101 | 97.4 | 117 | 107 |

| Structure (SMILES) | cell viability (K562; SRSF2 genotype: SRSF2 P95H/wt) | cell viability (K562; SRSF2 genotype: SRSF2 wt/wt) [%] | cell viability (MARIMO; SRSF2 genotype: SRSF2 P95H/wt) [%] | cell viability (MARIMO; SRSF2 genotype: SRSF2 wt/wt) [%] | cell viability (MOLM14; SRSF2 genotype: SRSF2 P95H/wt) [%] | cell viability (MOLM14; SRSF2 genotype: SRSF2 wt/wt) [%] | cell viability (OCI-AML2; SRSF2 genotype: P95H/wt) [%] | cell viability (OCI-AML2; SRSF2 genotype: wt/wt) [%] |
| --- | --- | --- | --- | --- | --- | --- | --- | --- |
| O=S(=O)(N=Cc1c(O)ccc2ccccc12)c1cccs1 | 100% and 99.8% | 95.2 | 100 | 97.3 | 100 | 99 | 101 | 103 |
| O=c1nc(N2CCOCC2)oc2c(-c3cccc4c3sc3ccccc34)cccc12 | 92.3% and 93.3% | 90.1 | 93.2 | 102 | 82.6 | 81.6 | 75.1 | 80.3 |
| CC[C@@](C)(Nc1ccnc(-c2c[nH]c3ncccc23)n1)C(=O)NCC(F)(F)F [Decernotinib (VX-509)] | 98.6% and 99.9% | 104 | 95.1 | 96.2 | 88.8 | 106 | 85.1 | 92.2 |
| O=C(/C=C/c1ccc(O)cc1)OC[C@H]1O[C@@H](Oc2c(-c3ccc(O)cc3)oc3cc(O)cc(O)c3c2=O)[C@H](O)[C@@H](O)[C@@H]1O [Tiliroside] | 99.3% and 99.1% | 95.3 | 98.9 | 109 | 100 | 105 | 104 | 111 |
| CC(COc1ccccc1Cc1ccccc1)N1CCCCC1 (centres undefined) [Benproperine phosphate] | 82.8% and 87.2% | 91.3 | 70.4 | 78.5 | 82.5 | 88.2 | 93.7 | 84.7 |
| COc1ccc2c(Oc3ccc(NC(=O)c4c(C)n(CC(C)(C)O)n(-c5ccccc5)c4=O)nc3)ccnc2c1 | 46% and 69.9% | 50 | 84.8 | 97.3 | 11 | 10.7 | 27.8 | 35.9 |
| CCOC(C)OCCc1ccccc1 (centres undefined) [Efetaal] | 105% and 100% | 108 | 97.8 | 99.3 | 107 | 107 | 104 | 98.9 |
| CC(C)n1c([C@H](C)Nc2ncnc(N)c2C#N)cc2cccc(-c3ccc(=O)n(C)c3)c2c1=O | 71.2% and 78.7% | 68.5 | 46.7 | 34 | 20.9 | 22.6 | 5.13 | 19.1 |
| COc1ccc(CC(=O)O)cc1OC [Homoveratrumic acid] | 92% and 79.3% | 85.9 | 89.2 | 98.9 | 89.3 | 92.8 | 88.2 | 99 |
| C[C@@H]1O[C@@H](O[C@H]2[C@H](Oc3cc(O)c4c(c3)O[C@H](c3ccc(O)cc3)CC4=O)O[C@H](CO)[C@@H](O)[C@@H]2O)[C@H](O)[C@H](O)[C@H]1O [Naringin (Naringoside)] | 101% and 119% | 111 | 102 | 107 | 106 | 109 | 112 | 100 |
| O=c1cc(-c2ccc(O)c(O)c2)oc2c([C@@H]3O[C@H](CO)[C@@H](O)[C@H](O)[C@H]3O)c(O)cc(O)c12 [Orientin] | 104% and 101% | 101 | 100 | 97.3 | 103 | 103 | 98.8 | 100 |
| C[C@@]12C[C@@]3(O)O[C@@H](O1)[C@]1(COC(=O)c4ccccc4)[C@@H]3C[C@]12O[C@@H]1O[C@H](COC(=O)c2ccccc2)[C@@H](O)[C@H](O)[C@H]1O [Benzoylpaeoniflorin] | 99.7% and 101% | 93.4 | 96.2 | 96.7 | 104 | 97.8 | 93.9 | 102 |
| CCCN[C@H]1CCc2nc(N)sc2C1 [Pramipexole dihydrochloride monohydrate] | 102% and 83.9% | 83 | 78.1 | 85.2 | 66.5 | 74.9 | 88.2 | 78.2 |
| COc1ccccc1N1CCN(CC(O)COc2cccc3ccccc23)CC1 (centres undefined) [Naftopidil Dihydrochloride] | 75.2% and 86.7% | 72.6 | 57 | 65.2 | 58.4 | 60.1 | 71.4 | 74.5 |
| COC(=O)C=Cc1ccc(O)c(OC)c1 [Ferulic acid methyl ester] | 106% and 99.9% | 108 | 95.4 | 104 | 105 | 104 | 104 | 104 |
| CN1CCC(=C2c3ccccc3C=Cc3ccccc32)CC1 [Cyproheptadine hydrochloride (Periactin)] | 90.8% and 86.3% | 83 | 77.3 | 89 | 72.5 | 91.5 | 81.1 | 85 |
| C[C@H](NCc1ccc(OCc2cccc(F)c2)cc1)C(N)=O [Safinamide] | 101% and 109% | 107 | 103 | 105 | 98.7 | 106 | 104 | 106 |
| CC(C)=CCC/C(C)=C/CC/C(C)=C/CCC(=O)OC/C=C(\C)CCC=C(C)C [Gefarnate] | 106% and 102% | 96.4 | 99.7 | 110 | 96.4 | 102 | 89.7 | 93.5 |
| COC(=O)C1=C(C)NC(C)=C(C(=O)OC(C)C)C1c1cccc2nonc12 (centres undefined) [Isradipine (Dynacirc)] | 95.3% and 96.5% | 97.3 | 99.4 | 103 | 101 | 100 | 93.2 | 99.5 |

Source: the supplement of paper PMC10981050
